# The sample as a whole holds a higher share of the strongest signals than the screen did.
# Columns and labels:
# Assay in all cases: glycan array binding signal (z-score within array); higher = stronger binding
# Settings in all cases: glycan notation: IUPAC condensed, linker removed
# [1] = biological target: Fuc(a1-2)Gal(b1-4)GlcNAc(b1-3)Gal(b1-4)GlcNAc(b1-3)Gal(b1-4)GlcNAc
# In short: (§1)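 Glycan array data came from 3228 arrays in the Consortium for Functional Glycomics database, and only arrays with an available protein sequence were kept. Glycan names were put into IUPAC-condensed notation, and columns mapping to the same glycan were averaged. The binding signal is a within-array Z-score, averaged across arrays of one protein sequence run at different concentrations or buffers and across linkers. A negative Z-score can be read as non-binding.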
# [2] = biological target: Fuc(a1-2)Gal6S(b1-4)GlcNAc
# In short: as §1
# [3] = biological target: Fuc(a1-3)[Gal3S(b1-4)]Glc6S
# In short: as §1
# [4] = biological target: Fuc(a1-3)[Gal3S(b1-4)]GlcNAc6S
# In short: as §1
# [5] = biological target: Fuc(a1-3)[GalNAc(b1-4)]GlcNAc
# In short: as §1
# [6] = biological target: Gal(b1-4)GlcNAc(b1-3)[Gal(b1-4)GlcNAc(b1-6)]GalNAc
# In short: as §1
# [7] = biological target: Gal3S(b1-3)[Fuc(a1-4)]GlcNAc
# In short: as §1
# Gal3S(b1-4)Glc = biological target: Gal3S(b1-4)Glc
# In short: as §1
# Gal3S6S(b1-4)GlcNAc6S = biological target: Gal3S6S(b1-4)GlcNAc6S
# In short: as §1
# GalNAc(b1-3)Gal = biological target: GalNAc(b1-3)Gal
# In short: as §1
# [8] = biological target: GlcNAc(b1-4)Gal(b1-4)GlcNAc
# In short: as §1
# [9] = biological target: Neu5Ac(a2-3)Gal(b1-4)[Fuc(a1-3)]GlcNAc6S
# In short: as §1
# [10] = biological target: Neu5Ac(a2-3)[GalNAc(b1-4)]Gal(b1-4)GlcNAc
# In short: as §1
# Neu5Ac(a2-6)Gal(b1-4)Glc = biological target: Neu5Ac(a2-6)Gal(b1-4)Glc
# In short: as §1
# [11] = biological target: Neu5Ac(a2-6)Gal(b1-4)GlcNAc(b1-3)Gal(b1-4)[Fuc(a1-3)]GlcNAc(b1-3)Gal(b1-4)[Fuc(a1-3)]GlcNAc
# In short: as §1
# [12] = biological target: Neu5Ac(a2-8)Neu5Ac(a2-8)Neu5Ac
# In short: as §1
# [13] = biological target: Neu5Ac(a2-8)Neu5Ac(a2-8)Neu5Ac(a2-3)[GalNAc(b1-4)]Gal(b1-4)Glc
# In short: as §1
# Neu5Ac(b2-6)GalNAc = biological target: Neu5Ac(b2-6)GalNAc
# In short: as §1
binder,measurement,setting,value
"L-Selectin (Mus musculus), P18337 (protein) MVFPWRCEGTYWGSRNILKLWVWTLLCCDFLIHHGTHCWTYHYSEKPMNWENARKFCKQNYTDLVAIQNKREIEYLENTLPKSPYYYWIGIRKIGKMWTWVGTNKTLTKEAENWGAGEPNNKKSKEDCVEIYIKRERDSGKWNDDACHKRKAALCYTASCQPGSCNGRGECVETINNHTCICDAGYYGPQCQYVVQCEPLEAPELGTMDCIHPLGNFSFQSKCAFNCSEGRELLGTAETQCGASGNWSSPEPICQVVQCEPLEAPELGTMDCIHPLGNFSFQSKCAFNCSEGRELLGTAETQCGASGNWSSPEPICQETNRSFSKIKEGDYNPLFIPVAVMVTAFSGLAFLIWLARRLKKGKKSQERMDDPY",glycan array binding signal (z-score),[1],-0.485
same,glycan array binding signal (z-score),[2],-0.072
same,glycan array binding signal (z-score),[3],3.99
same,glycan array binding signal (z-score),[4],4.9
same,glycan array binding signal (z-score),[5],-0.454
same,glycan array binding signal (z-score),[6],-0.393
same,glycan array binding signal (z-score),[7],3.61
same,glycan array binding signal (z-score),Gal3S(b1-4)Glc,0.558
same,glycan array binding signal (z-score),Gal3S6S(b1-4)GlcNAc6S,4.38
same,glycan array binding signal (z-score),GalNAc(b1-3)Gal,-0.436
same,glycan array binding signal (z-score),[8],-0.044
same,glycan array binding signal (z-score),[9],8.82
same,glycan array binding signal (z-score),[10],-0.282
same,glycan array binding signal (z-score),Neu5Ac(a2-6)Gal(b1-4)Glc,-0.214
same,glycan array binding signal (z-score),[11],-0.252
same,glycan array binding signal (z-score),[12],-0.493
same,glycan array binding signal (z-score),[13],-0.235
same,glycan array binding signal (z-score),Neu5Ac(b2-6)GalNAc,-0.495

# — the supplement of paper PMC8728848
